From PubChem BioAssay
Activity calls are given as the source filed them.

Legend:
Albumin (Bos taurus) = Albumin (Bos taurus) (UniProt P02769); experiment: compounds binding labelled BSA control protein – biochemical, small-molecule microarray, Alexa647 label, 635/667 nm fluorescence, artefact control for SMM control protein annotation, profiling panel (AID 1118); settings: BSA-A647 binding, fluorescence 635 nm, higher = more signal;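 note: score merges 667 nm emission intensity and signal-to-noise per printed compound spot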
[1] = probe aXIP binding to arrayed compounds – biochemical, NeuroSMM set, 635/667 nm fluorescence, primary screen (AID 1119); settings: small-molecule microarray, higher = more signal, called active from +8 up or from −8 down;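 note: probe is the protein aXip251-270 applied at 1 µg/mL to compound-printed slides; binding of probe to printed compounds measured as 667 nm fluorescence plus signal to noise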
[2] = probe aNOTCH3 binding on compound microarray – biochemical, small-molecule microarray, 635/667 nm fluorescence, primary screen (AID 1120); settings: higher = more signal;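 note: probe is a biotin-tagged antibody raised against NOTCH3 rather than NOTCH3 protein; score merges spot fluorescence near 667 nm with spot signal to noise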
[3] = probe aNOTCH2 binding on compound microarray – biochemical, small-molecule microarray, 635/667 nm fluorescence, primary screen (AID 1121); settings: higher = more signal;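 note: score merges feature fluorescence read at 667 nm with its signal to noise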
[4] = target: Carbonic anhydrase 2 (Homo sapiens) (UniProt P00918); experiment: compounds binding carbonic anhydrase 2 – biochemical, small-molecule microarray, Alexa647-labelled CAII, profiling panel (AID 1122); settings: CAII-A647 binding fluorescence, higher = more signal
[5] = COS7 lysate on small-molecule microarray, probe aHis, 635 nm (AID 1123); settings: COS7 cell lysate, fluorescence, higher = more signal;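 note: z-score combines 667nm fluorescence intensity with signal-to-noise per printed compound spot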
[6] = probe aLAP1 signal on lysate-treated microarray – cell lysate, small-molecule microarray, COS7 lysate, primary screen (AID 1124); settings: probe aLAP1, fluorescence, higher = more signal;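 note: lysate comes from COS7 cells expressing LAP1 and is applied at 0.3 µg/mL; score merges spot fluorescence near 667 nm with signal-to-noise over triplicate slides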
Sam68 (KHDRBS1) = experiment: compounds binding KHDRBS1 protein – biochemical, small-molecule microarray, 635 nm fluorescence, primary screen (AID 1125); settings: higher = more signal;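 note: score merges 667 nm channel intensity with signal to noise over triplicate slides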
[7] = system: Chordin-like protein 2 (CHRDL2); experiment: compounds binding chordin-like 2 – biochemical, small-molecule microarray, 635 nm fluorescence, primary screen (AID 1126); settings: fluorescence 635 nm, higher = more signal;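 note: printed compound slides probed with Chrdl2 protein at 4 µg/mL for 1 h at 4 C; score merges 667 nm emission intensity with signal to noise over three replicate slides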
[8] = target: Concanavalin-A (Canavalia ensiformis) (UniProt P02866); experiment: compounds binding concanavalin A lectin – biochemical, small-molecule microarray, Alexa647 label, 635 nm, artefact control for SMM control protein annotation, primary screen (AID 1127); settings: ConA-A647 binding fluorescence, higher = more signal;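 note: z combines 667 nm emission intensity with signal-to-noise across three replicate slides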
[9] = compounds binding Alexa647 anti-His antibody – biochemical, small-molecule microarray, 635 nm fluorescence, artefact control for SMM control protein annotation, primary screen (AID 1128); settings: higher = more signal;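 note: score merges feature fluorescence with signal-to-noise for each printed compound spot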
[10] = system: Human papillomavirus type 1a E7 protein (residues 1-88); experiment: HPV1a E7 small-molecule binders, primary screen, biochemical, small-molecule microarray, residues 1-88, 635 nm (AID 1129); settings: small-molecule microarray binding, fluorescence 635 nm; higher = more signal
[11] = target: Focal adhesion kinase 1 (Homo sapiens) (UniProt Q05397); experiment: PTK2 protein binding on printed compound slides – biochemical, small-molecule microarray, 635/667 nm fluorescence, BSA, DTT, primary screen (AID 1130); settings: 635 nm fluorescence, higher = more signal;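 note: composite of spot emission at 667 nm and signal to noise over triplicate slides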
[12] = system: Fibrinogen (Alexa647-labelled); experiment: Alexa647-fibrinogen binding to printed small molecules – biochemical, small-molecule microarray, 635/667 nm fluorescence, artefact control for SMM control-protein annotation, profiling panel (AID 1131); settings: fibrinogen-A647 binding fluorescence, higher = more signal;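 note: z-score merges 667 nm fluorescence with per-spot signal-to-noise over triplicate slides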
[13] = target: Follistatin (Homo sapiens) (UniProt P19883); experiment: FST protein binding to printed compounds – biochemical, small-molecule microarray, 635/667 nm fluorescence, primary screen (AID 1132); settings: 635 nm fluorescence, higher = more signal
[14] = target: Fibroblast growth factor 2 (Homo sapiens) (UniProt P09038); experiment: basic fibroblast growth factor binding to printed compounds – biochemical, small-molecule microarray, 635/667 nm fluorescence, primary screen (AID 1133); settings: FGF2, fluorescence 635/667, higher = more signal
[15] = JC-1 mitochondrial potential readout, lung cancer cells – cell-based, A549, JC-1 fluorescence, basal, 24 h, 100 nL, profiling panel (AID 1138); settings: higher = more signal;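 note: A549 lung adenocarcinoma cells under basal conditions with no added stimulus; test concentration not given here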
Lefty1 = Lefty1 protein binding to printed compounds – biochemical, small-molecule microarray, 635/667 nm fluorescence, primary screen (AID 1139); settings: fluorescence 635/667, higher = more signal
[16] = system: wheat germ agglutinin (Triticum aestivum), Alexa647-labelled; experiment: Alexa647-WGA lectin binding to printed small molecules – biochemical, small-molecule microarray, 635/667 nm fluorescence, artefact control for SMM control-protein annotation, profiling panel (AID 1140); settings: WGA-A647 binding, 635 nm fluorescence, higher = more signal;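 note: score merges 667 nm feature emission with signal to noise over triplicate slides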
[17] = target: Luciferin 4-monooxygenase (Photinus pyralis) (UniProt P08659); experiment: inhibition of purified Photinus pyralis luciferase – biochemical, luminescence, purified enzyme, 2006 set, primary screen (AID 1141); settings: purified firefly luciferase, SteadyGlo luminescence, 30 min; higher = more signal, called active from +8 up or from −8 down;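 note: cell-free assay with purified firefly luciferase at 100 ng per well in PBS; test concentration not given here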
Chain of Luciferin 4-monooxygenase (Photinus pyralis) (P08659 whole entry, looked up): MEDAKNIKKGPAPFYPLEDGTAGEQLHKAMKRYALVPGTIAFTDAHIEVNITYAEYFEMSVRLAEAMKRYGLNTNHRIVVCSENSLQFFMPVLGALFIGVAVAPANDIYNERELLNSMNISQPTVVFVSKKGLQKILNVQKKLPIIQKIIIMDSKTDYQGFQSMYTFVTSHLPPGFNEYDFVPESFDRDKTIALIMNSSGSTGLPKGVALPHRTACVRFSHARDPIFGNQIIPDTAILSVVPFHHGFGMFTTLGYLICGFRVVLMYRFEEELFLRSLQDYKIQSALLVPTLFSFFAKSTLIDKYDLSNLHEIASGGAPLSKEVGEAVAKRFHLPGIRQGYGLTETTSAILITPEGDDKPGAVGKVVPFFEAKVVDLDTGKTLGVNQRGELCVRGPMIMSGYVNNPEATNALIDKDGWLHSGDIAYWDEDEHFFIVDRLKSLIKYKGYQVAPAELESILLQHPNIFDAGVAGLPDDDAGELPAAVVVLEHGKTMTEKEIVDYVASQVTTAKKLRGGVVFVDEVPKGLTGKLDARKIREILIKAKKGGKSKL

Chain of Focal adhesion kinase 1 (Homo sapiens) (Q05397 whole entry, looked up): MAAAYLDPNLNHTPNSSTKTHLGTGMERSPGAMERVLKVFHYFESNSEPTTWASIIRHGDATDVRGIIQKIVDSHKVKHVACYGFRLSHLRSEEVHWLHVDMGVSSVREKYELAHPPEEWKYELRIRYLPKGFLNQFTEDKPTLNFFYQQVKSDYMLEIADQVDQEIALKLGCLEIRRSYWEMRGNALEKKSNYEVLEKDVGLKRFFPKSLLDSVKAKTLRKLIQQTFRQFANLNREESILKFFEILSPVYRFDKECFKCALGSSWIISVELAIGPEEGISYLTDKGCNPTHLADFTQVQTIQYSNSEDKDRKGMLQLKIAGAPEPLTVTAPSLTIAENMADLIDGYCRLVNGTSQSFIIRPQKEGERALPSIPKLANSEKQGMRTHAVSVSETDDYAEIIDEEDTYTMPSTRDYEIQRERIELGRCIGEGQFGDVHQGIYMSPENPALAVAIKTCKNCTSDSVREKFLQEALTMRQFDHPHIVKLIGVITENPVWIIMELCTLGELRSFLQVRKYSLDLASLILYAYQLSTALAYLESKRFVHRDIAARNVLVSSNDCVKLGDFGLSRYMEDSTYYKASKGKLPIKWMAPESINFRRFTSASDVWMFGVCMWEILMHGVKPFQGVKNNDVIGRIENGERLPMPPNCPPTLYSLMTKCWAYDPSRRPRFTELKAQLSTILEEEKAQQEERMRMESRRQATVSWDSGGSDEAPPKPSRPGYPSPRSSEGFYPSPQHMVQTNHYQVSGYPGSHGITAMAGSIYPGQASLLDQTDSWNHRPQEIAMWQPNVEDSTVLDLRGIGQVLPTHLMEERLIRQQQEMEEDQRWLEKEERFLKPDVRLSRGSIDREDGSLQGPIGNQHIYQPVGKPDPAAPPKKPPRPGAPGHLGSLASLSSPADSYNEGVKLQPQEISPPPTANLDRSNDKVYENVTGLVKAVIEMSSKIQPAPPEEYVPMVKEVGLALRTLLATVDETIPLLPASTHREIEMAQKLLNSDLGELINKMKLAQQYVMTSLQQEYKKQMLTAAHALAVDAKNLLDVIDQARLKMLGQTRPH
Chain of Concanavalin-A (Canavalia ensiformis) (P02866 whole entry, looked up): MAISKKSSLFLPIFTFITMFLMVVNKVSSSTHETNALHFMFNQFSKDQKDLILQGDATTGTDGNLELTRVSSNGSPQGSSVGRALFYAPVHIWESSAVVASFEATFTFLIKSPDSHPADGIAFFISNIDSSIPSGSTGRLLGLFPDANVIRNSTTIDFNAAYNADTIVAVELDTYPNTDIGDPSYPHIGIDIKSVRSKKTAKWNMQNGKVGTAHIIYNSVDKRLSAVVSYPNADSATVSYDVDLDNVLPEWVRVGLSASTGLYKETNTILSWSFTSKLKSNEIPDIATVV
Chain of Fibroblast growth factor 2 (Homo sapiens) (P09038 whole entry, looked up): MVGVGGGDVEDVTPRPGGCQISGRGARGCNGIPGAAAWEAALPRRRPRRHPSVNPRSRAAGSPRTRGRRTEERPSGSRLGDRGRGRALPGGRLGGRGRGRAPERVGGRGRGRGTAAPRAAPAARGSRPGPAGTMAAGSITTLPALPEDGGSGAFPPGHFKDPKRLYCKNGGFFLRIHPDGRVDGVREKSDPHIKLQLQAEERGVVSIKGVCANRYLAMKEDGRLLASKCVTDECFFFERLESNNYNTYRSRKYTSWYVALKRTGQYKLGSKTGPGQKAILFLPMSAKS
Chain of Albumin (Bos taurus) (P02769 whole entry, looked up): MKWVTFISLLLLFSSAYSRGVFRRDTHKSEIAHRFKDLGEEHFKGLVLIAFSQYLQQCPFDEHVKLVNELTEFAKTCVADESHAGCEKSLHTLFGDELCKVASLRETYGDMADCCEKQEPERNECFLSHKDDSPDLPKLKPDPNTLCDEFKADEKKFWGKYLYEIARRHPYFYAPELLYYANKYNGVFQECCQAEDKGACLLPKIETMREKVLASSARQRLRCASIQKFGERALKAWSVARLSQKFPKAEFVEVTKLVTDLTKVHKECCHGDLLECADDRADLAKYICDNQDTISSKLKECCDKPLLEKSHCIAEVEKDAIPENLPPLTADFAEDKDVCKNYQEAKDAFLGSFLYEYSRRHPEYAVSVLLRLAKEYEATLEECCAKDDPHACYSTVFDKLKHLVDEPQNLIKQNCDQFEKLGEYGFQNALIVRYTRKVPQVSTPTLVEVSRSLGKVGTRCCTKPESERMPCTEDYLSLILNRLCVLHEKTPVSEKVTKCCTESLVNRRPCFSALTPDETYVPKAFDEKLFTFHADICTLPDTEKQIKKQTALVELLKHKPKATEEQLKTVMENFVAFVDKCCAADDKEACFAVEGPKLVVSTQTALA
Chain of Follistatin (Homo sapiens) (P19883 whole entry, looked up): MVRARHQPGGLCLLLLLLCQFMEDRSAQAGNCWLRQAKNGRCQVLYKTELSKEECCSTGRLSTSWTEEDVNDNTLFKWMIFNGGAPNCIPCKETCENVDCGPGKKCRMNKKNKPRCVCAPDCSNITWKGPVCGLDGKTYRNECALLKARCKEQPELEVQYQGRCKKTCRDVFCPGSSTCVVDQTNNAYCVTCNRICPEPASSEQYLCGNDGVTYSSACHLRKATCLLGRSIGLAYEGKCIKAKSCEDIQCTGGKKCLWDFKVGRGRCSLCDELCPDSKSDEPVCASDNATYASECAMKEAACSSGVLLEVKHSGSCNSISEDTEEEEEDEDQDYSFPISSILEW

Structure (SMILES) | composite z-score (Albumin (Bos taurus)) | composite Z-score [1] | composite z-score [2] | composite z-score [3] | composite z-score [4] | composite z-score [5] | composite z-score [6] | composite z-score (Sam68 (KHDRBS1)) | composite z-score [7] | composite z-score [8] | composite z-score [9] | composite z-score [10] | composite z-score [11] | composite z-score [12] | composite z-score [13] | composite z-score [14] | z-score [15] | composite z-score (Lefty1) | composite z-score [16] | z-score [17]
[N-]=[N+]=Nc1ccccc1[C@@H]1OC(c2ccc(OCCCO)cc2)=N[C@]1(CCS(=O)(=O)c1ccccc1)C(=O)N1CCCCC1 | 1.03 | -0.0281 (inactive) | 0.144 | 0.139 | 0.625 | 1.93 | 0.686 | 1.29 | -0.74 | 1.2 | 2.13 | 1.23 | 0.539 | 0.998 | 1.29 | 0.234 | -0.0343 | -0.0697 | 1.42 | -9.85 (active)
C=C(/C(=C/C[C@@H](OC(C)=O)c1ccc(CO)o1)c1cnc2ccccc2c1)C(C)C | -0.243 | 1.64 (inactive) | 0.12 | -0.0771 | 0.815 | 1.5 | 1.11 | 1.3 | 0.847 | 0.971 | 0.452 | 1.23 | 0.88 | 0.594 | 1.4 | 1.9 | -0.527 | 1.37 | 0.463 | -3.13 (inactive)
CC(=O)NCCCC[C@@H]1NC(=O)[C@@H]2C[C@H](C(=O)NCc3ccc(F)cc3)[C@H](c3ccc(O)cc3)N2C1=O | -1.25 | 0.15 (inactive) | -0.0391 | -0.153 | 0.715 | 1.79 | 0.453 | 1.02 | 0.526 | 1.15 | 2.04 | 0.582 | 0.244 | 0.754 | 1.33 | 1.22 | 0.329 | 0.889 | 0.182 | -0.333 (inactive)
COc1ccc([Si](C)(C)[C@H]2[C@H](CC(=O)N(CCO)Cc3ccccc3)O[C@@]3(C(=O)N(Cc4cccc(N5C(=O)c6cccc7cccc5c67)c4)c4ccccc43)[C@@H]2C)cc1 | 0.375 | -0.025 (inactive) | -0.0821 | -0.154 | 0.519 | 0.934 | 0.228 | 0.75 | -0.108 | 1.09 | 1.07 | 1.09 | 0.324 | 0.281 | 0.76 | 1.27 | -0.203 | 0.834 | 0.862 | -1.19 (inactive)
C=CC[C@@]1(C(N)=O)N=C(c2ccc(OCCCO)cc2)O[C@@H]1c1ccccc1N=[N+]=[N-] | 0.225 | -0.56 (inactive) | 0.116 | 0.468 | 0.555 | 1.64 | 1.82 | 0.934 | 1.16 | 0.126 | 1.91 | 1.24 | 0.231 | 0.183 | 1.34 | 1.14 | 0.755 | 1.04 | 1.13 | -5.82 (inactive)
